# Key:
# [1] = biological target: Calcium/calmodulin-dependent protein kinase type 1 (Homo sapiens) (UniProt Q14012); details: at 1 µM
# [2] = biological target: Calcium/calmodulin-dependent protein kinase type 1 (Homo sapiens) (UniProt Q14012); details: at 10 µM
# [3] = biological target: Calcium/calmodulin-dependent protein kinase type II subunit beta (Homo sapiens) (UniProt Q13554); details: at 1 µM
# [4] = biological target: Calcium/calmodulin-dependent protein kinase type II subunit beta (Homo sapiens) (UniProt Q13554); details: at 10 µM
# [5] = biological target: Calcium/calmodulin-dependent protein kinase type II subunit gamma (Homo sapiens) (UniProt Q13555); details: at 1 µM
# [6] = biological target: Calcium/calmodulin-dependent protein kinase type II subunit gamma (Homo sapiens) (UniProt Q13555); details: at 10 µM
# [7] = biological target: Calcium/calmodulin-dependent protein kinase type II subunit delta (Homo sapiens) (UniProt Q13557); details: at 1 µM
# [8] = biological target: Calcium/calmodulin-dependent protein kinase type II subunit delta (Homo sapiens) (UniProt Q13557); details: at 10 µM
# [9] = biological target: T1, Calcium/calmodulin-dependent protein kinase type IV (Homo sapiens) (UniProt Q16566); details: at 1 µM
# T1 sequence (whole entry): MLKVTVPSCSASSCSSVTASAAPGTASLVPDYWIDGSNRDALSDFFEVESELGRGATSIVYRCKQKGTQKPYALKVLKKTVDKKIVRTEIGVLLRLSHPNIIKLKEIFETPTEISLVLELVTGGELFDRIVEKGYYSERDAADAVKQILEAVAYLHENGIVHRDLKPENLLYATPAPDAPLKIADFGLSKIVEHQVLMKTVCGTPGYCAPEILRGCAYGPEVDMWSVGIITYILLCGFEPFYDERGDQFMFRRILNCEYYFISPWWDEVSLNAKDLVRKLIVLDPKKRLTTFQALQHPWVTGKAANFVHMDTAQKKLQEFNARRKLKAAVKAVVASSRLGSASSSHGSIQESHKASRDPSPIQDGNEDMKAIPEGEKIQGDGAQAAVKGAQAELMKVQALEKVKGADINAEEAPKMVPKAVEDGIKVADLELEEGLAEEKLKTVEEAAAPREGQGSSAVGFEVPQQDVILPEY
# [10] = biological target: T1, Calcium/calmodulin-dependent protein kinase type IV (Homo sapiens); details: at 10 µM
# [11] = biological target: Death-associated protein kinase 1 (Homo sapiens) (UniProt P53355); details: at 10 µM
# [12] = biological target: Death-associated protein kinase 2 (Homo sapiens) (UniProt Q9UIK4); details: at 1 µM
# [13] = biological target: Death-associated protein kinase 2 (Homo sapiens) (UniProt Q9UIK4); details: at 10 µM
# [14] = biological target: T2, Discoidin domain-containing receptor 2 (Homo sapiens) (UniProt Q16832); details: at 1 µM
# T2 sequence (whole entry): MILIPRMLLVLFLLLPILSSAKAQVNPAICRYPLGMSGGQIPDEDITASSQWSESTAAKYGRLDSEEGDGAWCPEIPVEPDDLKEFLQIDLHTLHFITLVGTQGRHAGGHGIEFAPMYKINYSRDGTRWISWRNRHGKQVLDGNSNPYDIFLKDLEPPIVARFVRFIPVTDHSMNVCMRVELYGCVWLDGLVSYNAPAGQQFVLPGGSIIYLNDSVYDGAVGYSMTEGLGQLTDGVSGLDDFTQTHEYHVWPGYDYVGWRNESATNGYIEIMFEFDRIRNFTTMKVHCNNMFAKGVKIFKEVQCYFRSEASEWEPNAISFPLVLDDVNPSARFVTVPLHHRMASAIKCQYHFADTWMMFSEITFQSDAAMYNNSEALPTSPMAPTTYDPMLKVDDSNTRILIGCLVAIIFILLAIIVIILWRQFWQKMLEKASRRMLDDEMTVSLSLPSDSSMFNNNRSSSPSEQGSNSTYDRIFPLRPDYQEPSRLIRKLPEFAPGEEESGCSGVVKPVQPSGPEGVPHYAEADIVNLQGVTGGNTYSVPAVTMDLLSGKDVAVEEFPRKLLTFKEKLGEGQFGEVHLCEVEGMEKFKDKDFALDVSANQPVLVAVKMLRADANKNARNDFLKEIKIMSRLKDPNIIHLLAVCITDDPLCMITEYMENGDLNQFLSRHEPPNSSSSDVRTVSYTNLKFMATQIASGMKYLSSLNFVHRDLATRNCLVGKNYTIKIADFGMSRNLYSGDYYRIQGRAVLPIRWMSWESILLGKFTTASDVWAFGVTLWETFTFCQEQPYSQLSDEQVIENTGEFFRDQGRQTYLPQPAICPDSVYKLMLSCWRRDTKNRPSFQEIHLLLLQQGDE
# [15] = biological target: T2, Discoidin domain-containing receptor 2 (Homo sapiens); details: at 10 µM
# [16] = biological target: T3, Myotonin-protein kinase (Homo sapiens) (UniProt Q09013); details: at 1 µM
# T3 sequence (whole entry): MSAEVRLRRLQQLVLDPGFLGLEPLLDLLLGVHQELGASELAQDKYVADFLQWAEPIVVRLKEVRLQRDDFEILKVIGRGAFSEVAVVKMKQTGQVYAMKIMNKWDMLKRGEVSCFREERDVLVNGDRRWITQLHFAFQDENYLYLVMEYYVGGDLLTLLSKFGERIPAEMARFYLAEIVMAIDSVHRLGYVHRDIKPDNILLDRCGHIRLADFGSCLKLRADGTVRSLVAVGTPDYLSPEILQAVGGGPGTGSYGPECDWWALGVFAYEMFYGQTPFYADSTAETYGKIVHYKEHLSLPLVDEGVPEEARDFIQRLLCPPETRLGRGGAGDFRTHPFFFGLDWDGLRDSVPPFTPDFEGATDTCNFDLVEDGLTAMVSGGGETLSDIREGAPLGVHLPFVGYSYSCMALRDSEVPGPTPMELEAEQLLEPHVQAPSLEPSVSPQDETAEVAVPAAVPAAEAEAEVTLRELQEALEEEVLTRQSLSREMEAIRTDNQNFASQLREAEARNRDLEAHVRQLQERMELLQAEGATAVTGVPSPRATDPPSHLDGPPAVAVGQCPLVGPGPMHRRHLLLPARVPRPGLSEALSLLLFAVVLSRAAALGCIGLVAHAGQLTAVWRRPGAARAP
# [17] = biological target: T3, Myotonin-protein kinase (Homo sapiens); details: at 10 µM
# [18] = biological target: T4, Serine/threonine-protein kinase 17A (Homo sapiens) (UniProt Q9UEE5); details: at 1 µM
# T4 sequence (whole entry): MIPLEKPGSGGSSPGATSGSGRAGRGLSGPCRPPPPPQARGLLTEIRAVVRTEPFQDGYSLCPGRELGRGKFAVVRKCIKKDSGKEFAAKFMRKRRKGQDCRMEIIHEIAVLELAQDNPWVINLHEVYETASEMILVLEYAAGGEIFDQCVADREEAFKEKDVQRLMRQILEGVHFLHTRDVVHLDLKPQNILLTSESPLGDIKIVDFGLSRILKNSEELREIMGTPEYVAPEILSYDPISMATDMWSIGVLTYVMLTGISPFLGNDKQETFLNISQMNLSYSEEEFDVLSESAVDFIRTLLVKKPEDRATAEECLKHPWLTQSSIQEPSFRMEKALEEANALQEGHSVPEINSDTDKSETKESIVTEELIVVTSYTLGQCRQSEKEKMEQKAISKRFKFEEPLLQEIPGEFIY
# [19] = biological target: T5, Serine/threonine-protein kinase DCLK2 (Homo sapiens) (UniProt Q8N568); details: at 1 µM
# T5 sequence (whole entry): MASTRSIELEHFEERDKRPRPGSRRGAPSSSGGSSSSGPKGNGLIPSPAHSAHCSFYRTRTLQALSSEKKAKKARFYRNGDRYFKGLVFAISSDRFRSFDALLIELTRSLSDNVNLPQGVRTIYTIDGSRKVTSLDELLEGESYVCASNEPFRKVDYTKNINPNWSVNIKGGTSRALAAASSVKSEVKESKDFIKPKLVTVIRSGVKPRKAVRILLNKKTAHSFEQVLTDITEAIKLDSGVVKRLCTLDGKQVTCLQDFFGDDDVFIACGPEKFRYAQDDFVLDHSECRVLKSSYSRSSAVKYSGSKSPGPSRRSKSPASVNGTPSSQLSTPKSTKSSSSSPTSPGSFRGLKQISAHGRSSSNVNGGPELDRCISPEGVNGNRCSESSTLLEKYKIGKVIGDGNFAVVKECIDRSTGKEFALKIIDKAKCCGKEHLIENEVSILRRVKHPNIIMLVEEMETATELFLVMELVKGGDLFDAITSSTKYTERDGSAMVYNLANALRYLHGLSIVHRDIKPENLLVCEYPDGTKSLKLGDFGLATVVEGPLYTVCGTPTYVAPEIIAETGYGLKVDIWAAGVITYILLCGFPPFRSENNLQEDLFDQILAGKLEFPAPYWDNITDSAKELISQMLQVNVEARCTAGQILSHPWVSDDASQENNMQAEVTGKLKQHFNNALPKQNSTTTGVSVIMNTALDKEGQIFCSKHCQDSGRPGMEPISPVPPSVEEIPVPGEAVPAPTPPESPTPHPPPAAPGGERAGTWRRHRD
# [20] = biological target: T5, Serine/threonine-protein kinase DCLK2 (Homo sapiens); details: at 10 µM
# Chain of Calcium/calmodulin-dependent protein kinase type II subunit gamma (Homo sapiens) (Q13555 whole entry): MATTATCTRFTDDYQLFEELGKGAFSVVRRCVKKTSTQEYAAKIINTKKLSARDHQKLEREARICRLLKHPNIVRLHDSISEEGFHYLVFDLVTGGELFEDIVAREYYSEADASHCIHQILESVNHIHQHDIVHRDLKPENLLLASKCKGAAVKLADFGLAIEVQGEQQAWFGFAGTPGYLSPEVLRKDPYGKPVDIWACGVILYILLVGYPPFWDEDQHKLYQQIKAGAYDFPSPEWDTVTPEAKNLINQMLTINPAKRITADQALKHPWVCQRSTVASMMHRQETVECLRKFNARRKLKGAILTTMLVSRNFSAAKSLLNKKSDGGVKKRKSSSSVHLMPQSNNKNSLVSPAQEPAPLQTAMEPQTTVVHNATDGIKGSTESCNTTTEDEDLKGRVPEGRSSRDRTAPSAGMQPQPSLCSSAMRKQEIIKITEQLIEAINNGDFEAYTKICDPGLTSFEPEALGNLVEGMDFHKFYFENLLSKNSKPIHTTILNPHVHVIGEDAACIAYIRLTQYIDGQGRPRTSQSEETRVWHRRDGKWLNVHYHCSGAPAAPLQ
# Chain of Death-associated protein kinase 1 (Homo sapiens) (P53355 whole entry, looked up): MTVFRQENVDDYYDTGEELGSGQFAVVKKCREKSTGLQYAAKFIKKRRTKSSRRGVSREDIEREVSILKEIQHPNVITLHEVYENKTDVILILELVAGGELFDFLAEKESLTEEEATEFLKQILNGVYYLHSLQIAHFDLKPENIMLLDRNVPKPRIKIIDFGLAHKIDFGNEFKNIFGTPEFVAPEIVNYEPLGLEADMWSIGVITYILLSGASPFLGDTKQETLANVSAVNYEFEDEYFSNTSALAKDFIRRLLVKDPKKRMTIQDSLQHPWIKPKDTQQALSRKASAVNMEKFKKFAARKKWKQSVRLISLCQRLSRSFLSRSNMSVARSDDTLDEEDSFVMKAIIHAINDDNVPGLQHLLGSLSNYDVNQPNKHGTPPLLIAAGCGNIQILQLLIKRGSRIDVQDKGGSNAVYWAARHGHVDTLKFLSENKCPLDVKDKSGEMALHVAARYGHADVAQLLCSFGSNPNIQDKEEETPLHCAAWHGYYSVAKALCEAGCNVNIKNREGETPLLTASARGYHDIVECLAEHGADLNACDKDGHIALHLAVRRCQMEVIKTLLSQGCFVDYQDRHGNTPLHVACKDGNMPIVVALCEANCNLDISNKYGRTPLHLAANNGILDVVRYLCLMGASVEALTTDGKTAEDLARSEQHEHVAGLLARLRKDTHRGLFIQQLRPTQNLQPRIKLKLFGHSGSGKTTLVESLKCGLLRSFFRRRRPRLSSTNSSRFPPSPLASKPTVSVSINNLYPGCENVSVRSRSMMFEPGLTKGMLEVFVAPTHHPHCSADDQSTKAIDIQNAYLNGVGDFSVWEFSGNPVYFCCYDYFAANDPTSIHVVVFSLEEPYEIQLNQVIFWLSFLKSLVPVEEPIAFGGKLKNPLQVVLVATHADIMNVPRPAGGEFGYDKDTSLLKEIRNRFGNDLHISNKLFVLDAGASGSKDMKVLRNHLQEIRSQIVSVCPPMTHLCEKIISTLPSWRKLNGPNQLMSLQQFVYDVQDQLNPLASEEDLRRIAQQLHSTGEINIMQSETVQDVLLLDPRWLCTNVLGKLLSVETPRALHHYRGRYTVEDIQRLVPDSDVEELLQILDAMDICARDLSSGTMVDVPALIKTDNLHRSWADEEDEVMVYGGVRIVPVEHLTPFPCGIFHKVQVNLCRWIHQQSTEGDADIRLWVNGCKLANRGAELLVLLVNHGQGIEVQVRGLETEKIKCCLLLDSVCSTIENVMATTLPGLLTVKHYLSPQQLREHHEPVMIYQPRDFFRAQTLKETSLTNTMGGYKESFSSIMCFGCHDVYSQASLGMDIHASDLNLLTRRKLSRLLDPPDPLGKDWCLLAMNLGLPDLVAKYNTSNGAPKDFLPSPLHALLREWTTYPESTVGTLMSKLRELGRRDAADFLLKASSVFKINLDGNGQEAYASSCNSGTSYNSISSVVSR
# Chain of Calcium/calmodulin-dependent protein kinase type II subunit delta (Homo sapiens) (Q13557 whole entry): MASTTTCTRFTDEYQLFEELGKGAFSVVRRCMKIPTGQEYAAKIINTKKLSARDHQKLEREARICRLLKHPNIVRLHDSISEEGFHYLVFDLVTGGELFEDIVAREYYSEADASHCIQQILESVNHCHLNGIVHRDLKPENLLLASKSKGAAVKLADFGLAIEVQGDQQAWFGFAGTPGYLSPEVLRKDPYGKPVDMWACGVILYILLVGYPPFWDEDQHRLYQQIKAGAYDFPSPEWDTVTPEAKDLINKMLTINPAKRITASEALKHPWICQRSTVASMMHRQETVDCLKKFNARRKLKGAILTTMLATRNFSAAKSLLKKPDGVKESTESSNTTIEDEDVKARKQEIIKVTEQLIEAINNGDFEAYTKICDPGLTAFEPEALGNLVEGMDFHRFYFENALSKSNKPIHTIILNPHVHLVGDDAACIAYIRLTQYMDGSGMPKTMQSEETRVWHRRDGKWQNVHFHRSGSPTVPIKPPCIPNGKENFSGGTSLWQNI
# Chain of Calcium/calmodulin-dependent protein kinase type 1 (Homo sapiens) (Q14012 whole entry, looked up): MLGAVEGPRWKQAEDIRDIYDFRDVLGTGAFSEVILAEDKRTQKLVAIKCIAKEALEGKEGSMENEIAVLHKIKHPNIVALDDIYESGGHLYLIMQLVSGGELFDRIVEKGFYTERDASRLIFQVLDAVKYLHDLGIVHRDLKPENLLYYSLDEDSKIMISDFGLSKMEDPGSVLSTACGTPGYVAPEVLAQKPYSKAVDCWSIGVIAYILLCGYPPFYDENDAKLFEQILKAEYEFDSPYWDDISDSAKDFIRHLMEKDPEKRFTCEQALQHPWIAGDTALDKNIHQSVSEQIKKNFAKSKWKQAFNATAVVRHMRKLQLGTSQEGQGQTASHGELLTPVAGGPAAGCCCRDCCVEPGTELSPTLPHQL
# Chain of Death-associated protein kinase 2 (Homo sapiens) (Q9UIK4 whole entry, looked up, the tested form may be a part): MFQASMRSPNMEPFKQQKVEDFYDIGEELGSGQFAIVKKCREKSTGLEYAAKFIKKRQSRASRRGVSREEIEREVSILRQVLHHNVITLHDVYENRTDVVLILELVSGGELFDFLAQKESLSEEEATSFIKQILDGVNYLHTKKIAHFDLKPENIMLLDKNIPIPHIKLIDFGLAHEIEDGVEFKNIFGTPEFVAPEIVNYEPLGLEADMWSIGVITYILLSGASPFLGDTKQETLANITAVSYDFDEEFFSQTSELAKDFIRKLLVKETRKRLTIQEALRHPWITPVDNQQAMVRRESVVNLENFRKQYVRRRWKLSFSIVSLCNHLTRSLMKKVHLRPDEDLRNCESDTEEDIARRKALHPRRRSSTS
# Chain of Calcium/calmodulin-dependent protein kinase type II subunit beta (Homo sapiens) (Q13554 whole entry): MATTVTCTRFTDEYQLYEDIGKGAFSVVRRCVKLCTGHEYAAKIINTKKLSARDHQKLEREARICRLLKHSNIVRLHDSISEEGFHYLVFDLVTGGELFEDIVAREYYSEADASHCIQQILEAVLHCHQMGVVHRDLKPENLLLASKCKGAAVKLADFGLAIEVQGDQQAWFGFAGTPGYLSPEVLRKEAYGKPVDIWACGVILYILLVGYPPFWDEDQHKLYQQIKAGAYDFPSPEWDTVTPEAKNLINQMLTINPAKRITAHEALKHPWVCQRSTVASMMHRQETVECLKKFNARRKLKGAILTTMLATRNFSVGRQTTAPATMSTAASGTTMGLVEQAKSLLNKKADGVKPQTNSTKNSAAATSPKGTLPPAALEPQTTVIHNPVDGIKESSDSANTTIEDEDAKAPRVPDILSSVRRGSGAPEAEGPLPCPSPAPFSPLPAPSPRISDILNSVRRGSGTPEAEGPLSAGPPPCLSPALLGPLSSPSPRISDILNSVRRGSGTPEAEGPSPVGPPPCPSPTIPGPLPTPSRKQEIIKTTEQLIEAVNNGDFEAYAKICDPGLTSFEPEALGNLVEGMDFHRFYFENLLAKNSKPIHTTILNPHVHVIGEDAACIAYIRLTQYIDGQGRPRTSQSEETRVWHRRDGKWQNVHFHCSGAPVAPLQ
Compound,residual activity [1],residual activity [2],residual activity [3],residual activity [4],residual activity [5],residual activity [6],residual activity [7],residual activity [8],residual activity [9],residual activity [10],residual activity [11],residual activity [12],residual activity [13],residual activity [14],residual activity [15],residual activity [16],residual activity [17],residual activity [18],residual activity [19],residual activity [20]
N#Cc1cnc2cnc(NCc3cccnc3)cc2c1Nc1ccc(F)c(Cl)c1,42%,26%,-2%,1%,0%,-1%,-1%,0%,98%,102%,55%,14%,2%,80%,53%,100%,69%,30%,–,–
N#CC(C#N)=C(N)/C(C#N)=C/c1ccc(O)cc1,–,–,96%,90%,116%,95%,–,–,–,–,92%,99%,97%,116%,97%,–,148%,91%,94%,47%
O=[N+]([O-])c1ccc(-c2nc(-c3ccc(F)cc3)c(-c3ccncc3)[nH]2)cc1,113%,81%,102%,92%,–,–,113%,99%,101%,92%,65%,108%,101%,77%,52%,96%,93%,116%,117%,111%

# From ChEMBL document CHEMBL2218924, “A broad activity screen in support of a chemogenomic map for kinase signalling research and drug discovery” (Biochem J, 2013)
